# Assay results published in ChEMBL document CHEMBL4513216, “Probing the Open Global Health Chemical Diversity Library for Multistage-Active Starting Points for Next-Generation Antimalarials” (ACS Infect Dis, 2020).
# Out of some 68,000 compounds screened, about 2,700 (4%) showed an effect of 50% or more. The entries come from a sample that favours strong results as a whole.
# System: Plasmodium berghei
# Assay: Screen against P. berghei liver stage (PbLuc), transformed with Luciferase, at 2uM
# Assay type: functional, HepG2
# Settings: tested at 2 uM
row,SMILES,INHIBITION [%]
1,COC(=O)CCNC(=O)c1cnc(Cc2ccc(F)cc2)s1,-9.47
2,Cc1nc(N2CCOc3ccc(CO)cc3C2)c2nc(C)oc2n1,34.52
3,CN(Cc1ccc(Cl)s1)C(=O)COc1cccc(C(N)=O)c1,34.61
4,CCC(O)CN1CCN(C(=O)c2cccc3c2OCC(=O)N3)CC1 (stereo unspecified),-29.24
5,O=C(Cc1ccc(F)cc1)N1CCn2cc(Cn3cccn3)nc2C1,-6.3
6,O=C1CCC2(CCN(Cc3cscn3)CC2)CN1CCCO,-8.8
7,CC1CN(C(=O)C2(c3ccc(F)cc3F)CCOCC2)CCO1 (stereo unspecified),20.14
8,Cn1c(=O)oc2ccc(Nc3ncc(C#N)cc3Cl)cc21,-4.24
9,CNC(=O)CCOC(=O)c1cccc(-n2cccn2)c1,55.25
10,CNC(=O)[C@@H]1[C@@H](c2ccccc2)CN2CCN(Cc3ccco3)C[C@H]12,-0.14
11,Cc1cccc(-c2noc(C)c2C(=O)NC2CCCOC2)c1 (stereo unspecified),-3.96
12,Cc1ccc(Oc2ncccc2C(=O)N(C)CC2OCCO2)c(C)c1,23.53
13,N#Cc1ccccc1N1CCCN(C(=O)CCc2ccco2)CC1,75.56
14,CC(CO)NS(=O)(=O)c1cccc(C(C)C)c1 (stereo unspecified),60.13
15,CC(C)c1nc(CN(C)C2CCN(CCn3cc(C#N)cn3)C2)no1 (stereo unspecified),60.09
16,CCCn1nccc1NC(=O)CN1CCc2c(nc(C(C)C)n2C)C1,56.12
17,O=c1[nH]c2nc(NCC3CCCO3)ncc2c(=O)n1-c1cccc(F)c1 (stereo unspecified),61.06
18,O=C1COc2ccc(C(=O)NS(=O)(=O)c3ccccc3F)cc2N1,8.37
19,O=C(NCCCc1nc(=O)[nH][nH]1)c1ccc(Cl)cn1,43.28
20,CCN(C(C)=O)c1nc(CN2CCN(c3nccs3)CC2)cs1,55.36
21,CSCC(CCO)NC(=O)c1cccc(C)c1Cl (stereo unspecified),-5.44
22,Cc1cc(C)c(OCC(=O)NS(=O)(=O)c2cccnc2)c(C)c1,-76.17
23,O=C1CO[C@@H]2CN(CC3CCOC3)C[C@H]2N1Cc1cccc(F)c1 (stereo partly specified),-12.84
24,CN(C)C(=O)CN1C[C@H]2CC[C@@H](C1)N(Cc1c(F)cccc1Cl)C2,41.05
25,Cc1noc(C)c1CN(C)C(=O)Cn1c(=O)n(C)c2ccccc21,-43.5
26,COc1cccc(C(=O)Nc2ccc(OCCC(N)=O)cc2)c1OC,-20.19

row,SMILES,INHIBITION [%]
1,CCOCC(=O)N1C[C@H]2CN(CC3CC3)C(=O)[C@H]2C1,-3.65
2,CCCS(=O)(=O)N1CCC(Nc2c(F)cc(C#N)cc2F)CC1,10.85
3,CN(C)C(=O)COC[C@]12COC[C@H]1CN(Cc1ccccc1)C2,42.18
4,Brc1csc(CNCc2nnc3n2CCC3)c1,26.81
5,Cn1cc(C2CCCN2C(=O)CS(=O)(=O)C2CCCC2)cn1 (stereo unspecified),-0.06
6,CCC(O)CN1CCN(C(=O)c2sccc2C2CC2)CC1 (stereo unspecified),34.97
7,Cc1cnc(C(=O)N2CCCC(n3cncn3)C2)cn1 (stereo unspecified),-43.79
8,CN(C)C(=O)N1C[C@H]2CN(Cc3cccc(F)c3)C(=O)[C@H]2C1,18.8
9,CCCc1nc(C)c(C(=O)NS(=O)(=O)c2ccc(C#N)cc2)s1,55.63
10,CC1CCC(O)(CN2CCN(CCNC(=O)C3CCC3)CC2)CC1 (stereo unspecified),-81.41
11,O=c1c(-c2ccnc(NC3CCCCC3)n2)cnc2sc(Cl)cn12,10.83
12,Cn1ncnc1CNc1ccc2c(c1)N(C(=O)OC(C)(C)C)CCC2,33.49
13,O=C(NCCCO)C1(N2CCCCC2)Cc2ccccc2C1,-118.83
14,N#Cc1ncn(CCC(=O)Nc2ccc(F)c(F)c2)n1,57.92
15,O=C(c1ccco1)N1CCC2(CCC(=O)N2Cc2cccc(F)c2)CC1,33.16
16,CCS(=O)(=O)Cc1ccn(-c2cccc(F)c2)n1,6.82
17,CN(C)C(=O)c1ccccc1NC(=O)N[C@@H]1c2ccccc2C[C@@H]1O,42.32
18,COc1ccc(Cl)cc1NCC(=O)NCCNc1cnccn1,55.7
19,COC[C@]12COC[C@H]1CN(C(=O)c1ccc(F)cc1C)C2,57.85
20,COc1ccc(NCCC(=O)NCc2cccnc2N(C)C)cc1,35.54
21,Cn1nc(C2CCCN2)c2c(C(=O)NC3CC3)cc(C3CC3)nc21 (stereo unspecified),11.43
22,CCN1C(=O)C(C#N)=C(C)/C(=C/C2=Cc3ccccc3OC2)C1=O,45.67
23,CCCNC(=O)c1cc(C2CCCN(Cc3ccccn3)C2)no1 (stereo unspecified),72.41
24,COc1ccc(CN2CCC(CO)(Cc3ccc(Cl)cc3)CC2)c(O)c1,36.34
25,CN1CCS(=O)(=O)[C@@H]2CCN(C(=O)CC(C)(C)C)CC[C@@H]21,50.17
26,Cc1csc(CNC(=O)NCC(O)c2ccc(F)cc2F)n1 (stereo unspecified),-41.67

row,SMILES,INHIBITION [%]
1,CCC1c2ccsc2CCN1Cc1cc2c(cc1OC)OCCO2 (stereo unspecified),10.03
2,O=C(NCCc1ccco1)Nc1cc(C(F)(F)F)c[nH]c1=O,-6.16
3,Cc1cc(CNCc2c(C)nn(C)c2N2CCOCC2)no1,65.77
4,Cc1nc(C)c(CN2CCOC(CNc3cccnn3)C2)s1 (stereo unspecified),-15.28
5,O=C(c1ccccn1)N(CCO)Cc1cc(Br)ccc1F,-46.83
6,O=C(NCc1nnc2n1CCC2)c1ccc(Br)s1,22.39
7,COCCCn1cnnc1C(C)NC(=O)c1[nH]c2ccc(C)cc2c1C (stereo unspecified),23.6
8,C=C(C)CN(CC)Cc1nc(CC)no1,29.39
9,CCCNC(=O)c1nc2c(o1)CN(C(=O)CN(C)C)C2,-31.4
10,COc1cccc(-c2n[nH]cc2C(=O)NC(C)c2n[nH]c(C)n2)c1 (stereo unspecified),64.2
11,O=C(CCC1CCN(C2CSCCSC2)CC1)NCC1CCCO1 (stereo unspecified),-15.37
12,O=C(c1ccon1)N1CCCCC1c1nc2cc(F)ccc2[nH]1 (stereo unspecified),14.79
13,CN(Cc1ccco1)C(=O)Nc1cc(C(F)(F)F)c[nH]c1=O,19.35
14,c1ccc(C(c2ccccc2)N2CCN(CCn3cncn3)CC2)cc1,35.54
15,CCC1(C(=O)O)CCCN(C(=O)c2ccc(O)c(Cl)c2)C1 (stereo unspecified),-2.86
16,O=C(COC[C@]12COC[C@H]1CN(C1CCC1)C2)N1CCCC1,-37.65
17,CC(C)(C)N1CC(C(=O)NCc2noc(Cc3ccccc3)n2)CC1=O (stereo unspecified),50.63
18,Cn1c2c(ccc1=O)CC(Nc1ncc(F)cn1)CC2 (stereo unspecified),6.22
19,O=C(O)c1ccccc1-n1cnc(CN2CCCCCC2)c1,25.41
20,O=C(C1CCCCC1)N1CCC2(CCCN2CC2CC2)CC1,24.15
21,CCc1cnc(N)nc1NC(C)c1ccc(C)c(C)c1 (stereo unspecified),35.84
22,CCN(CC)CCn1ccnc1-c1cccc(C#N)c1,15.2
23,Cc1nn(C)cc1Cn1c(=O)ccc2ccccc21,51.36
24,c1ccn(Cc2nnc3n2CCCN(c2cnccn2)C3)c1,-11.68
25,CCOCC1CN(Cc2cnn(C)c2)Cc2nn(CC3CC3)cc21 (stereo unspecified),-50.35
26,Cc1nc(C)n(CC2CCCCN2CC(=O)Nc2c(C)n[nH]c2C)n1 (stereo unspecified),-91.52

row,SMILES,INHIBITION [%]
1,Cc1nc(C)n(CC2CCCN2CC(=O)Nc2cc(C)on2)n1 (stereo unspecified),-1.02
2,CC(C)c1nc(C2CCCN2C(=O)c2cnc[nH]2)no1 (stereo unspecified),-66
3,O=C(CCc1nccs1)N1CCCC(N2CCNC2=O)C1 (stereo unspecified),7.74
4,CCCNC(=O)N1CCc2ccc(S(=O)(=O)N3CCN(C)CC3)cc2C1,30.62
5,CCc1cc(NC2CCOCC2)n2nc(C)c(C)c2n1,-35.61
6,CN1CCc2[nH]cnc2C12CCN(C(=O)CCc1cccs1)CC2,46.51
7,N#Cc1cccc(CN2CC3(CCCCN3c3cncnc3)CC2=O)c1 (stereo unspecified),-29.69
8,CN(CC(=O)NCCC#N)C(c1ccccc1)c1ccccc1,21.71
9,O=C(CN1CCOCC1)N1CCC(c2cc(N3CCCC3)ncn2)CC1,70.81
10,COC(=O)c1ncccc1N1CCCCC1,-18.04
11,CCN1CCN(C(=O)c2scnc2C)CC1,-25.82
12,Cc1[nH]c2c(C)ccc(C)c2c1CC(=O)NCCNc1cccnc1,64.92
13,COC(=O)c1sc2cccc(F)c2c1CNC(=O)C1CC1,15.28
14,COCCN1CC[C@H]2CN(c3cc(OC)ncn3)C[C@@H]2C1=O,-25.53
15,CC(C)N(C)[C@@H]1CCN(c2ncccn2)[C@H]1Cc1ccncc1,11.9
16,CCc1nc(N2CCCN(c3ncccn3)CC2)c2cnn(C)c2n1,29.53
17,N#Cc1cccc(CS(=O)(=O)NC(Cc2ccccc2)C(N)=O)c1 (stereo unspecified),18.29
18,CC(C)c1cc(C(=O)N[C@@H]2CC[C@@H](Oc3ccccc3)[C@@H]2O)on1,19.69
19,Cc1cnc2c(S(=O)(=O)NC3CCS(=O)(=O)C3)cccc2c1 (stereo unspecified),-15.28
20,CCCn1nccc1C(=O)Nc1nc(C)c(C)s1,-44.44
21,Cc1oncc1C(=O)N1CCc2ncnc(-c3cnn(C)c3)c2CC1,33.74
22,Cn1ccc(C(=O)NC2CCC23CCN(C(=O)c2ccccn2)CC3)c1 (stereo unspecified),53.29
23,CN(C)C[C@@H]1CCC[C@@H]2CN(c3nccc(C(F)(F)F)n3)C[C@@H]21,16.87
